# Source: PubChem BioAssay (Tox21)
# Inconclusive results are not listed. Activity calls are given as the source filed them. Calls come from the whole dose curve; as a rule, active = well fitted activation curve with a large enough effect in the signal ratio in the repeat runs (not every such curve was filed as active); inconclusive = weak or mixed curves, or effect the other way; inactive = no such curve, though single readings can be large or run the other way; the % refers to the signal ratio.
# Target: Peroxisome proliferator-activated receptor gamma (Homo sapiens) (UniProt P37231)
# Test: qHTS assay to identify small molecule agonists of the peroxisome proliferator-activated receptor gamma (PPARg) signaling pathway (AID 743094)
# Conditions: HEK293H PPARg-UAS-bla, beta-lactamase FRET ratio, 17 h; series mostly up to 57 µM
# Excerpt: U.S. Tox21 Program National Center for Advancing Translational Sciences [NCATS] NIH Chemical Genomics Center [NCGC] U.S. Environmental Protection Agency [EPA] National Institutes of Environmental Health Sciences [NIEHS] National Toxicology Program [NTP] U.S. Food and Drug Administration [FDA] Tox21 Assay Overview: The peroxisome proliferator-activated receptors (PPARs) are lipid-activated transcription factors of the nuclear receptor superfamily with three distinct subtypes namely PPAR alpha, PPAR delta (also called PPAR beta) and PPAR gamma (PPARg). All these subtypes heterodimerize with Retinoid X receptor (RXR) and these heterodimers regulate transcription of various genes. PPAR-gamma receptor (glitazone receptor) is involved in the regulation of glucose and lipid metabolism. To identify the compounds that activate PPAR-gamma signaling, GeneBLAzer PPAR gamma UAS-bla HEK293H cell line (Invitrogen, Carlsbad, CA, USA) containing a beta-lactamase reporter gene under control of the control of an upstream activator sequence (UAS) stably integrated into HEK293H cells was used to screen Tox21 compound library.
# Tox21 Assay Protocol Summary: PPARg-bla cells were dispensed at 3000 cells/6uL/well in 1536-well black wall/clear bottom plates using a Multidrop Combi (Thermo Fisher Scientific, Waltham, MA) dispenser. After the assay plates were incubated at 37C and 5% CO2 for 5 h, 23 nL of compounds dissolved in DMSO, positive controls or DMSO only was transferred to the assay plate by a Pintool station (Kalypsys, San Diego, CA). The assay plates were incubated at 37C for 17 h. After 1 uL of LiveBLAzerTM B/G FRET substrate was added using a Bioraptr Flying Reagent Dispenser (FRD) workstation (Beckman Coulter, Indianapolis, IN, USA), the plates were incubated at room temperature for 1 h, and fluorescence intensity was measured by an Envision plate reader (PerkinElmer, Shelton, CT).
# Peroxisome proliferator-activated receptor gamma (Homo sapiens), sequence (P37231 whole entry, looked up): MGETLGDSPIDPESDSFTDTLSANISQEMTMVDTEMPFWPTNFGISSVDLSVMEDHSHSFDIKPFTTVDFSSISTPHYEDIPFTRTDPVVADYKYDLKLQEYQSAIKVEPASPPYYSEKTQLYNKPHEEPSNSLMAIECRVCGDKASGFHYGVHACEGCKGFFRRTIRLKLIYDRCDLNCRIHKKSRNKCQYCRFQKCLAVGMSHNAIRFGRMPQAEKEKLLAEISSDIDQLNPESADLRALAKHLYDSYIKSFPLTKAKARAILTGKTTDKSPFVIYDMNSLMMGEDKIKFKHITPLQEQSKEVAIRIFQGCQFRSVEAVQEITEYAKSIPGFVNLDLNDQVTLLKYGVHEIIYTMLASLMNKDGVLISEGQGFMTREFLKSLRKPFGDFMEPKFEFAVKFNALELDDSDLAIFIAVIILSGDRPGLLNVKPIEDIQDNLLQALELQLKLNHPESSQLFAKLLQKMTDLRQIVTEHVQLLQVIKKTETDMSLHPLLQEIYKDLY
row,Compound,outcome
1,COC(=O)c1ccccc1CS(=O)(=O)NC(=O)Nc1nc(OC)cc(OC)n1,inactive
2,CCCC(C)(COC(N)=O)COC(N)=O,inactive
3,CCOC(=O)Nc1cccc(OC(=O)Nc2ccccc2)c1,inactive
4,CCC(C(N)=O)N1CCCC1=O (stereo not given),inactive
5,COC(=O)[C@@H](N)CCCN/C(N)=N/[N+](=O)[O-],inactive
6,CC(C)(C)C(=O)Cl,inactive
7,CN(C)CCN(C)C,inactive
8,Cc1ccc2cc(C)ccc2c1,inactive
9,CCCCS(=O)(=O)Cl,inactive
10,CCCCCCCCBr,inactive
11,c1cncc([C@@H]2CCCCN2)c1,inactive
12,OCC(Cl)CCl (stereo not given),inactive
13,NC(=O)OCCCc1ccccc1,inactive
14,COc1ccc(CN2CCNCC2)c(OC)c1OC,inactive
15,CC(=O)CN(CC(C)=O)N=O,inactive
16,C(COCC1CO1)OCC1CO1 (stereo not given),inactive
17,C/C(=N\NC(=O)Nc1cc(F)cc(F)c1)c1ncccc1C(=O)O,inactive
18,C=C(Cl)CCl,inactive
19,O=C(Cl)C(Cl)Cl,inactive
20,O=C(Cl)c1ccccc1,inactive

row,Compound,outcome
1,COC1=CC(=O)O[C@@H](/C=C/c2ccccc2)C1,inactive
2,CC(C)NCC(O)c1ccc([N+](=O)[O-])cc1 (stereo not given),inactive
3,Cc1cc(OC(=O)N(C)C)nn1C(=O)N(C)C,inactive
4,CC(C)N(Cc1ccccc1)C(=O)C(C)(C)C,inactive
5,CC(Cl)(Cl)Cl,inactive
6,CCCCCCCC(=O)Cl,inactive
7,CCC1(CC)C(=O)C=CNC1=O,inactive
8,O=C(Cl)OCc1ccccc1,inactive
9,CC#Cc1cc(C)nc(Nc2ccccc2)n1,inactive
10,C=CCCC#N,inactive
11,CCN[C@@H](C)Cc1cccc(C(F)(F)F)c1,inactive
12,CCC1(c2ccccc2)CCC(=O)NC1=O (stereo not given),inactive
13,C=C(C)[C@H]1CN[C@H](C(=O)O)[C@H]1CC(=O)O,inactive
14,ClC(Cl)(Cl)Cl,inactive
15,CNC(=O)NC(O)C(Cl)(Cl)Cl (stereo not given),inactive
16,C=CCc1cc(OC)c2c(c1)OCO2,inactive
17,CN(C)C(=O)Oc1cc(OC(=O)N(C)C)cc(C(O)CNC(C)(C)C)c1 (stereo not given),inactive
18,CC(C)(O)C(Cl)(Cl)Cl,inactive
19,BrCC1CO1 (stereo not given),inactive
20,ClCCCCl,inactive
